Compound activity deposited in PubChem by National Center for Advancing Translational Sciences (NCATS).
ALOX12 inhib: blocks human 12-lipoxygenase activity; P18054; purified 12-hLO, xylenol orange hydroperoxide absorbance; Potency, µM (doses to about 57.1 µM), for inactives: top-dose activity change, negative = inhibition, hits mostly inhibitors; hit rate 0.12% among 150,000; AID 1452; further: potency means the concentration at half of the fitted maximal effect; nearly all actives have a fitted effect of over 55% in size
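Hydroperoxide output read as Fe(III)-xylenol orange absorbance, 573-to-405 nm ratio, after 30 min reaction with 40 uM arachidonic acid. Enzyme: 150 nM purified human 12hLO, 15 min compound preincubation; 25 mM Hepes pH 7.0, room temperature.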
PNC inhibitor: perinucleolar compartment assembly inhibition. PC3M PTB-GFP, PNC prevalence imaging, 16 h; hits give low values. activity change (PNC), negative = inhibition, % at 10 µM. hit rate 3.1% among 140,000. AID 2417;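 active means readout at or below -70, meaning at least 70% loss of cells showing the perinucleolar compartment, a nuclear body marking cancer cells; inconclusive means readout between -30 and a set limit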;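 further: plate controls were DMSO wells for no effect and camptothecin positive control wells for full effect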
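Read-out is percentage of cells bearing a perinucleolar compartment, from automated 20x imaging of fixed, Hoechst-stained PC3M PTB-GFP cells. Cells were seeded 4 h, then exposed 16 h to compound (23 nl of library stock) in duplicate plates.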
15-hLO-2 inh: inhibitors of human 15-lipoxygenase 2 (ALOX15B). O15296. purified 15hLO-2, xylenol orange hydroperoxide absorbance. Potency, µM (highest dose often 57.1 µM), without a hit: at the highest dose activity change, negative = inhibition, actives largely listed as inhibitors. hit rate 0.56% among 110,000. AID 881; further: potency means the concentration at half of the fitted maximal effect; nearly all actives have a fitted effect of over 60% in size
Target sequence (O15296 whole entry, looked up): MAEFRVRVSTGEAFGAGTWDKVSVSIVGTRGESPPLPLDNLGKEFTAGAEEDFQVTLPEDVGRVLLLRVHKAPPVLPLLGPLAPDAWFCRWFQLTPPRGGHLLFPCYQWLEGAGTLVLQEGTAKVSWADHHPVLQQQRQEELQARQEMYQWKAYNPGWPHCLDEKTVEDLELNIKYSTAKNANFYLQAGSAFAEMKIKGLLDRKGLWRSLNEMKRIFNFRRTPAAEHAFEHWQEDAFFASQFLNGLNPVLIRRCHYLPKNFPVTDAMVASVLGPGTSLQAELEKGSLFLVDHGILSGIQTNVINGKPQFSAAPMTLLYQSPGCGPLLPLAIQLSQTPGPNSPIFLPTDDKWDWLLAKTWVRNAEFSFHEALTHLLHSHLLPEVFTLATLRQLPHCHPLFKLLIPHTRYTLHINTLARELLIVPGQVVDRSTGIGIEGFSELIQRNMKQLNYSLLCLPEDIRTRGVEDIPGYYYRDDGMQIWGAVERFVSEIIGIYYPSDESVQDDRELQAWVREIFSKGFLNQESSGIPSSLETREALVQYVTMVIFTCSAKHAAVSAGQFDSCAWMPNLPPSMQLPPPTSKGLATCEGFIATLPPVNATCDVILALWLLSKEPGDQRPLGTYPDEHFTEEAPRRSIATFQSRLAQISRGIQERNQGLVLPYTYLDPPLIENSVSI
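Purified human 15hLO-2 (50 nM) preincubated 15 min with compound, then 45 uM arachidonic acid for 90 min at RT in 25 mM Hepes pH 7.5, 0.01% Triton X-100. Hydroperoxide detected by Fe-xylenol orange; 573/405 nm absorbance ratio.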
* marks the source's active call; other numbers are inactive results; [ ] = another dose, or the depositor's remark. Shown are actives, neighbours in structure and some others; about 3.2% of the full set was active somewhere. Unless noted, the call rests on the fitted dose curve; in most records, active means well fitted curve in the direction sought with a large enough effect; inconclusive means small, poorly fitted or top-dose-only effect, or another doubt; inactive means no such curve, though single readings can be large; an effect the other way counts as inactive or inconclusive. Unless noted, on the % scale 0 is the no-effect control and ±100 the full control effect.

Cc1ccc(C(=O)N2CCN(c3cccc(Cl)c3)CC2)cc1C was read as ALOX12 inhib -6%, PNC inhibitor inconclusive and 15-hLO-2 inh -5%.
COc1ccccc1NC(=S)NC(=O)C(C)(C)C was read as ALOX12 inhib 13µM*, PNC inhibitor -26 and 15-hLO-2 inh -24%.
Screening C=CCC(O)(C#Cc1ccccc1)c1ccccc1 (stereo unspecified) returned ALOX12 inhib 5%.
`Fc1ccccc1-c1nc(-c2ccccc2)no1` gave ALOX12 inhib -1% and PNC inhibitor -100*.
`COc1ccccc1NC(=O)CN1C(=O)C(C)SC(C)C1=O` (stereo unspecified) gave ALOX12 inhib 0% and PNC inhibitor -99*.
O=C(CSc1nc2ccc(Cl)cc2[nH]1)N1CCN(C(=O)c2ccco2)CC1 was read as ALOX12 inhib -7% and PNC inhibitor inconclusive.
For COc1ccc(/C=C/C(=O)c2c(C)nc3ccccn23)cc1 the results were ALOX12 inhib 1%, PNC inhibitor 97 and 15-hLO-2 inh 10%.
For COc1cc(OC)cc(-c2nc3cc(C)ccc3o2)c1 the results were ALOX12 inhib -12%, PNC inhibitor -117* and 15-hLO-2 inh 21%.
For CN(C)CCN(C)C(=O)c1ccc(-n2c(=O)c(=O)[nH]c3ccccc32)cc1 the results were ALOX12 inhib 0%.
Screening C/C=C/c1ccc(OCCOc2cc(C=O)ccc2OC)c(OC)c1 returned ALOX12 inhib -4% and PNC inhibitor -113*.
Cc1cccc(NS(=O)(=O)c2cc(C(=O)OCC(=O)Nc3cc(C)on3)ccc2C)c1 was read as ALOX12 inhib 3%, PNC inhibitor inconclusive and 15-hLO-2 inh -11%.
O=S(=O)(c1ccccc1)N1CCC2(CCCN(C(c3ccccc3)c3ccccc3)C2)CC1 was read as ALOX12 inhib 1% and 15-hLO-2 inh 2%.
Screening COc1cccc(Cn2c(=O)c(-c3ccc(F)cc3)nc3cnc(OC)nc32)c1 returned 15-hLO-2 inh 4%.
For Cc1sc2nc(SCC(=O)c3cc(C)n(CC4CCCO4)c3C)n(C(C)C)c(=O)c2c1C (stereo unspecified) the results were ALOX12 inhib -20%, PNC inhibitor 11 and 15-hLO-2 inh -4%.
`CNC(=O)CN(c1ccc(OC)cc1)S(=O)(=O)c1ccc(F)cc1` gave ALOX12 inhib -2% and PNC inhibitor 41.
CCN(CC)CCCC(C)NC(=O)c1ccc(-n2c(=O)c(=O)[nH]c3ccccc32)cc1 (stereo unspecified) was read as ALOX12 inhib -6%.
CC(c1nnnn1C1CCCCC1)N(Cc1ccccc1)Cc1cccnc1 (stereo unspecified) was read as ALOX12 inhib -2% and PNC inhibitor -100*.
Screening COCC(=O)N1CCC[C@@]2(CCN(Cc3ccc(C#N)cc3)C2)C1 returned ALOX12 inhib 4% and 15-hLO-2 inh -4%.
Screening CCOc1ccc(Br)cc1S(=O)(=O)Nc1ccc(C(=O)OCC(=O)N(C)c2ccccc2)cc1 returned ALOX12 inhib -3% and PNC inhibitor inconclusive.
For C=CCn1c(COc2ccc(Cl)cc2)nnc1SCC(=O)NCC(=O)OCC the results were ALOX12 inhib -6%, PNC inhibitor -21 and 15-hLO-2 inh 5%.
For CN1CCCC2(CCN(C(=O)c3cnccn3)CC2)C1 the results were ALOX12 inhib 4% and 15-hLO-2 inh 18%.
Screening COc1ccccc1CCn1c(=O)c(-c2cccc(F)c2)nc2cncnc21 returned 15-hLO-2 inh 1%.
COc1ccc(CN2C(=O)c3cccnc3C2Nc2ccc(OC)c(Cl)c2)cc1 (stereo unspecified) was read as ALOX12 inhib -11%, PNC inhibitor -5 and 15-hLO-2 inh 8%.
`Cc1cc(Cl)ccc1OC(C)C(=O)N1CCCN(C(=O)C(C)Oc2ccc(Cl)cc2C)CC1` (stereo unspecified) gave ALOX12 inhib inconclusive, PNC inhibitor 45 and 15-hLO-2 inh 0%.
For CCOc1ccc(C(C)(C)C)cc1S(=O)(=O)N1CCOCC1 the results were ALOX12 inhib -1%, PNC inhibitor -97* and 15-hLO-2 inh 6%.
`Cc1cc(-c2ccccc2)n(-c2cc(N/N=C/c3ccccc3O)ncn2)n1` gave ALOX12 inhib -1% and PNC inhibitor -91*.
`O=C(O)CCSc1ccc2ccccc2n1` gave ALOX12 inhib 0%, PNC inhibitor 11 and 15-hLO-2 inh -12%.
For CCOC(=O)CCCOC(=O)c1ccc(S(=O)(=O)N(C)C)cc1 the results were ALOX12 inhib -1% and PNC inhibitor -100*.
`C/C1=C2N=C(/C=C3N=C(/C(C)=C4\[N-]C(C)(C5N=C1C(C)(CCC(=O)NCC(C)OP(=O)([O-])O[C@H]1C(O)C(n6cnc7cc(C)c(C)cc76)O[C@@H]1CO)C5CC(N)=O)C(C)(CC(N)=O)C4CCC(N)=O)C(C)(CC(N)=O)C\3CCC(N)=O)C(C)(C)C/2CCC(N)=O.[CH2-]C1OC(n2cnc3c(N)ncnc32)C(O)C1O.[Co]` (stereo partly specified) gave ALOX12 inhib -4% and 15-hLO-2 inh -13%.
O=C(CSc1nc2ccccc2c(=O)n1-c1ccc(OC(F)F)cc1)NCc1cccs1 was read as ALOX12 inhib -4% and PNC inhibitor 42.
Screening CCCNS(=O)(=O)c1ccc(OCC(=O)OC)cc1 returned ALOX12 inhib 1%, PNC inhibitor -27 and 15-hLO-2 inh 9%.
`O=C1c2ccccc2S(=O)(=O)N1CC(O)COc1ccc(Br)cc1` (stereo unspecified) gave ALOX12 inhib -25%, PNC inhibitor -106* and 15-hLO-2 inh -3%.
For Nc1ccn([C@@H]2O[C@@H](CO)[C@@H](O)[C@H]2O)c(=O)n1 the results were ALOX12 inhib -2% and 15-hLO-2 inh 6%.
Cc1ccccc1-n1c(SCC(=O)N2CCN(c3ccccc3)CC2)nnc1-c1ccncc1 was read as ALOX12 inhib -2%, PNC inhibitor -13 and 15-hLO-2 inh 1%.
`Cc1nc(N2CCOCC2)c2nc(-c3ccccc3)n(CCCN(C)C)c2n1` gave ALOX12 inhib 1% and 15-hLO-2 inh 9%.
`Nc1nccs1` gave ALOX12 inhib 6% and 15-hLO-2 inh -7%.
For O=C(Nc1c(-c2ccccc2)nc2sccn12)c1ccccc1 the results were ALOX12 inhib -5%, PNC inhibitor -8 and 15-hLO-2 inh 17%.
For CCOc1cc(CNc2ccc(N(C)C)cc2)cc(Br)c1OCC(=O)NC(C)(C)C the results were ALOX12 inhib -5%, PNC inhibitor inconclusive and 15-hLO-2 inh inconclusive.
`Clc1ccc(Cn2c(/C=C/c3ccco3)nc3ccccc32)cc1` gave ALOX12 inhib -7% and PNC inhibitor -84*.
For O=C(CC12CC3CC(C1)CC(CC(=O)NC1=NCCS1)(C3)C2)NC1=NCCS1 the results were ALOX12 inhib 5%, PNC inhibitor inconclusive and 15-hLO-2 inh 27%[11.4 µM].
